# FAS TE block = FAS thioesterase (human) inhibition; P49327; recombinant FAS-TE, OMFH fluorogenic substrate, fluorescence endpoint; inhibition, % at 15 µM; hit rate 0.67% among 360,000;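 active = compounds whose normalised, plate-corrected inhibition of enzyme fluorescence in the single-dose primary screen is 50% or more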;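 also: 0% = DMSO with enzyme and 100% = substrate without enzyme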
# PfGluPho inh = PfG6PD (Plasmodium falciparum) enzyme inhibition; PfGluPho enzyme, NADPH resazurin-diaphorase fluorescence; inhibition, % at 20 µM; hit rate 0.78% among 350,000;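 active = inhibition reaching at least a set limit at 20 µM in the primary screen, cut at about 59% in these data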;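 also: 0% = DMSO wells with substrate and 100% = DMSO wells lacking glucose-6-phosphate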
# Neddylation inh = blocks human cullin neddylation | P61081+Q13564 | TR-FRET cullin neddylation, biochemical | calls only at 25 µM | hit rate 0.58% among 360,000; in the data active = inhibition above about 36%
# KLK7 zymogen act = activates the human kallikrein-7 zymogen; P49862; purified proKLK7, EDANS-DABCYL substrate fluorescence; 100% is mature enzyme control, 0% vehicle; activation, % at 7 µM; hit rate 0.9% among 370,000; AID 652039;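 active = activation above the mean of all tested compounds plus 3 SD, computed per campaign excluding outliers beyond control limits, cut at about 13% in these data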
# Numbers without * were called inactive; i = inactive; x = not tested or not shown; + = active, no number. In the library only some 2.7% were active in any assay of this set; here they are far more common.
SMILES,FAS TE block,PfGluPho inh,Neddylation inh,KLK7 zymogen act
Oc1c(C(Nc2cccc(C(F)(F)F)c2)c2cccnc2)ccc2cccnc12 (stereo not given),29,31,+,0
c1cc(SSc2ccncc2)ccn1,-3,65*,i,0
COc1ccc(C(NC(=O)C2CCN(CCCOc3ccccc3)CC2)c2cccs2)cc1 (stereo not given),0,x,i,0
CC(C)(C)OC(=O)NCc1ccccc1/C=C/S(=O)(=O)NCCc1ccccc1,x,x,x,1
Cc1cc2n(n1)C(c1ccco1)Nc1ccccc1-2 (stereo not given),9,3,i,0
O=C(O)c1cc2ccc3cccc4ccc(c1)c2c34,-3,6,+,2
O=C(CSc1ccc2nnc(-c3cccnc3)n2n1)Nc1ccccc1C(F)(F)F,-3,11,+,1
CCOC(=O)C1=C(CSc2nc(CC)c(C)cc2C#N)OC(N)=C(C#N)C1c1ccc(OC)cc1 (stereo not given),14,33,i,5
COc1ccc(S[C@]2(C(=O)NC(C)C)CC(=O)N[C@@H]2c2ccc(OC)cc2)cc1,x,x,x,0
CC(=O)Nc1ccc(CN2C(=O)C(C)(C)ON=C2c2ccc(NC(C)=O)cc2)cc1,-5,x,i,0
CC(=O)Oc1ccc(CN2C(=O)C(CCc3ccccc3)ON=C2c2cnccn2)cc1 (stereo not given),14,x,i,0
C(=N/N1CCN(c2ccccc2)CC1)/c1ccco1,x,x,x,0
CN1CCN(c2nc(N3CCN(CCO)CC3)nc3ccccc23)CC1,-8,11,+,6
O=C(Nc1nc(-c2ccc(S(=O)(=O)N3CCCC3)cc2)cs1)c1cccs1,52*,3,i,-7
O=C1c2ccccc2NC(c2ccccn2)N1c1ccc(Cl)cc1 (stereo not given),-6,-16,+,12
O=C(c1ccc(Cl)cc1Cl)N1CCN(c2ccc(N3CCOCC3)nn2)CC1,0,-1,+,7
Cc1ccc(S(=O)(=O)NN=Cc2c(O)ccc3ccccc23)cc1,5,-17,i,0
Cc1cc([N+](=O)[O-])nn1CC(=O)NCCCN1CCOCC1,-6,-2,i,0
COc1ccc(OCCNC(=O)C2(C)CCN2Cc2ccc3ccccc3c2)cc1 (stereo not given),22,x,i,0
CCOc1cc(/C=C/c2nc3ccccc3s2)ccc1OCC(=O)N1CCOCC1,1,0,+,5
Oc1cc(-c2ccccc2)c2ccccc2c1,16,101*,i,-7
CN(CCOC(=O)c1cc2ccccc2o1)C1CN(Cc2cn(Cc3ccccc3F)nn2)S(=O)(=O)C1 (stereo not given),x,x,x,0
COc1ccc(CCNC(=O)C2(C)CCC(=O)N2Cc2ccc3c(c2)OCO3)cc1OC (stereo not given),-2,-8,i,0
CN1CCN(c2ccc3c(c2)Oc2ccccc2CN(Cc2cn(Cc4ccc(F)cc4)nn2)S3(=O)=O)CC1,x,x,x,0
COC(=O)[C@H](Cc1ccccc1)NS(=O)(=O)c1ccc(F)cc1Br,2,22,i,0
SMILES,FAS TE block,PfGluPho inh,Neddylation inh,KLK7 zymogen act
C[C@H](O)[C@@H]1C(=O)N2CCc3c([nH]c4c(-c5ccc6c(c5)OCO6)cccc34)[C@@H]2C[C@@H]1N(C)C(=O)OCc1ccccc1,x,x,x,1
COc1ccc(-c2nc3c4ccccc4ccn3c2CN2CCCCC2)cc1,15,32,i,0
CCn1c(-c2cccnc2Cl)nc2ccccc21,-9,1,i,-1
CCCn1c(C)cc(/C=C(\C#N)C(=O)OCC(=O)Nc2cccc(OC)c2)c1C,19,-4,i,-235
COc1ccc(NC(=O)CS(=O)(=O)c2cn(CC(=O)N(C(C)C)C(C)C)c3ccccc23)c(OC)c1,-1,-4,i,0
COC(=O)[C@]12C[C@H](CC(=O)NCC3CCCCC3)C(=O)N(Cc3ccco3)C1=C[C@H](COCc1ccccc1)O[C@@H]2C,x,x,x,0
COC(=O)[C@]12C[C@H](CC(=O)NCCCN3CCCC3=O)C(=O)N(CCC3=CCCCC3)C1=C[C@H](C(C)C)O[C@@H]2C1CC1,x,x,x,0
O=C(NCc1ccco1)c1cccn2c(=O)c3sccc3nc12,6,6,+,2
CC(C)S(=O)(=O)C1=NSC2=NC(=O)/C(=C\c3ccc(-c4ccccc4)o3)C(=N)N21,-2,-31,+,1
Cc1ccc(CSc2nnc(-c3cccc4ccccc34)o2)cc1,25,10,+,0
COc1ccc2c(c1)c(=O)oc1c(C)c(OC(C)C(=O)N[C@@H](Cc3c[nH]c4ccc(O)cc34)C(=O)O)ccc12 (stereo not given in full),-5,10,+,2
CCN(C(=O)COC(=O)c1oc2ccc(OC)cc2c1C)C1CCCCC1,18,-4,+,-6
COc1ccc(-c2cc(=Nc3ccc(C(=O)O)cc3)c3cc(C)ccc3o2)cc1,3,8,x,-6
CN1CSC2=C(C#N)C(c3cccc(OCc4ccccc4)c3)CC(=O)N2C1 (stereo not given),5,92*,i,0
CC(C)n1ncc2c(C(=O)NCC(=O)Nc3ccccc3Br)cc(C3CC3)nc21,12,9,+,x
COc1cccc(NC(=O)CCC(=O)Nc2ccc3nc(N4CCOCC4)cc(C)c3c2)c1,0,-2,+,-4
CN(C)C(=O)c1cc2c(c(-c3cccc(C4=CCCCC4)c3)n1)[C@@H](CCO)N(S(=O)C(C)(C)C)C2 (stereo not given in full),-5,x,i,-3
O=C(Nc1ccccc1)n1ccc2ccc(-c3ccc4cc[nH]c4c3)cc21,x,x,x,-3
CN(C(=O)c1ccc(NC(=O)Cc2ccc(NC(=O)C3CCN(S(=O)(=O)c4cccc([N+](=O)[O-])c4)CC3)cc2)cc1)C1CCCC1,14,-3,i,0
COc1ccc(Nc2cc3n(c(=O)n2)CCc2cc(OC)c(OC)cc2-3)cc1,-4,6,+,5
Nc1c2c(nc3ccn(Cc4ccccc4)c(=O)c13)CCC2,-9,4,+,1
CCOC(=O)c1c(NC(=O)CSc2nnnn2-c2ccc(OC)cc2)sc(C)c1C,1,90*,i,0
O=C(CN1CCCC1)N1CCCc2c1c(=O)oc1ccc(OCc3ccccc3)cc21,-6,26,+,3
O=C(N/N=C/c1ccc2c(c1)OCO2)C(=O)Nc1ccccc1Cl,-4,-13,i,0
CCOC(=O)C1=C(C)NC(C)=C(C(=O)OCC)C1C(=O)OCC(=O)NCc1ccc(F)cc1,3,3,+,3
SMILES,FAS TE block,PfGluPho inh,Neddylation inh,KLK7 zymogen act
CC[C@@H](CCCCCC#N)CCC(=O)N(c1ccccc1)c1ccccc1,x,x,x,0
CC(=O)Nc1ccc(S(=O)(=O)NN=Cc2ccc(Cl)c(Cl)c2)cc1,-2,-50,i,-1
CCc1cc(=O)oc2cc(C)c(CN3CCCCC3)c(O)c12,-5,31,i,-1
COc1cc(C(=O)C(=O)N2CCC(Cc3ccccc3)CC2)cc2ccccc12,x,x,i,-3
CCOn1c(=O)c[n+]([O-])c2ccccc21,-5,-9,+,1
COC(=O)c1[nH]c2cccc(OC)c2c1NC(=O)CN1CCN(c2cccc(OC)c2)C(C)C1 (stereo not given),5,1,+,-4
CN(CC(=O)Nc1ccccc1Cl)C(=O)COC(=O)c1ccc(-c2ccc(O)cc2)cc1,-3,-11,+,0

# Source: PubChem
